# Where a name gives a salt, the structure may show the parent alone.
# Tests used:
# [1] = system: Staphylococcus aureus MW2 delta-mecA (mecA-); assay: normalized GFP fluorescence (growth of mecA- strain) (fraction of control range); higher = more growth of mecA- strain; details: compound concentration: 150 uM; cefoxitin: subinhibitory; fluorescent label: GFP
# In short: (§1)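 Fluorescence from DsRed (540/590) and GFP (485/520) was recorded after 20 h of static growth at 37 °C and 90% humidity. The wells held a 1:1 mix of pre-induced S. aureus MW2 cells, gene-bearing with DsRed and gene-deleted with GFP, in LB with a daily-set subinhibitory antibiotic dose, dispensed at 5 µL/well onto 150 μM compound (1.5% DMSO) in 1536-well plates, single replicate. Each channel was scaled per plate between single-strain control medians, excluding plates with high untreated ratios and rows with DsRed/GFP >10.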
# [2] = system: Staphylococcus aureus MW2 (mecA+); assay: normalized DsRed fluorescence (growth of mecA+ strain) (fraction of control range); higher = more growth of mecA+ strain; details: compound concentration: 150 uM; cefoxitin: subinhibitory; fluorescent label: DsRed
# In short: as §1
Structure (SMILES),normalized GFP fluorescence [1],normalized DsRed fluorescence [2]
CC(C)(C)NC(=O)[C@H]1CC[C@H]2[C@@H]3CC[C@H]4NC(=O)C=C[C@]4(C)[C@H]3CC[C@]12C,0.27,0.691
CC(C)[C@H]1CC[C@H](C(=O)N[C@H](Cc2ccccc2)C(=O)O)CC1,3.92e-05,0.513
CC(=O)N[C@@H](CS)C(=O)O,0.328,0.653
CCCCCCc1ccc(O)cc1O,0.0569,1.59
Nc1ncn([C@H]2C[C@H](O)[C@@H](CO)O2)c(=O)n1 [Decitabine],0.242,0.802
Cc1cc2c(s1)Nc1ccccc1N=C2N1CCN(C)CC1,0.695,0.803
CN1CC(=O)N2[C@H](c3ccc4c(c3)OCO4)c3[nH]c4ccccc4c3C[C@@H]2C1=O,0.112,0.636
CCCSc1nc(N[C@@H]2C[C@H]2c2ccc(F)c(F)c2)c2nnn([C@@H]3C[C@H](OCCO)[C@@H](O)[C@H]3O)c2n1 [Ticagrelor],-0.0296,-0.0335
CC1=Nc2ccc(Cl)cc2S(=O)(=O)N1,0.259,0.639
Nc1nc(N)c2nc(-c3ccccc3)c(N)nc2n1,0.0839,1.75
COc1cc(NC(C)CCCN)c2ncccc2c1 (stereo not given),-0.00346,0.672
CCCCOc1cc(C(=O)NCCN(CC)CC)c2ccccc2n1 [Dibucaine (Cinchocaine) HCl],0.265,0.835
c1cc(CN2CCCNCCNCCCNCC2)ccc1CN1CCCNCCNCCCNCC1 [Plerixafor],0.396,0.938
Oc1ncnc2[nH]ncc12,0.524,0.531
CCCNC(C)C(=O)Nc1ccccc1C (stereo not given),0.223,0.919

# Source: the supplement of paper PMC7695840
